Calls of active or inactive are those of the source. Rule for the calls: active = hit-call score of the fitted dose curve at least 0.9, where 1 is the maximum; inactive = score below 0.9.

As usually defined, the AC50 is the midpoint of the concentration-response curve, whichever way the signal moves.

The nature of experiment [1]: BSK_LPS_SRB: Viability Assessment in the BioMAP Diversity Plus: LPS Assay (AID 2283079).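 Note: total protein by sulforhodamine B absorbance as a cytotoxicity measure; measured one day after compound addition.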 Particulars: primary human HUVEC with PBMC. The procedure, abridged:
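HUVEC + PBMC co-culture, LPS-stimulated; compound 24 h. 10% TCA fix, 0.1% SRB stain, A560. Bidirectional fit vs DMSO.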

Read-out in experiment [2]: Interleukin-1 alpha (IL1a), IL1A (gene 3552)
The experiment is described as follows: BSK_LPS_IL1a: BioMAP Diversity Plus: LPS Assay for Interleukin-1 alpha (IL1a) Biomarker Activity (AID 2283080). The following applies: primary human HUVEC with PBMC; actives raise or lower the signal. The procedure, abridged: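 HUVEC/PBMC co-culture, LPS system; 24 h after dosing; IL-1a by ELISA; gain or loss of signal fitted bidirectionally vs DMSO baseline.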

Read-out in experiment [3]: Monocyte Chemoattractant Protein-1 (MCP1), CCL2 (gene 6347)
Briefly: BSK_LPS_MCP1: BioMAP Diversity Plus: LPS Assay for Monocyte Chemoattractant Protein-1 (MCP1) Biomarker Activity (AID 2283081). The following applies: primary human HUVEC with PBMC; actives raise or lower the signal. The method in brief: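 ELISA read-out of MCP-1 after 24 h chemical dosing of a human umbilical vein endothelial cell/peripheral blood mononuclear cell co-culture stimulated with LPS. Gain or loss of signal fitted relative to DMSO controls.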

The nature of experiment [4]: BSK_LPS_PGE2: BioMAP Diversity Plus: LPS Assay for Prostaglandin E2 (PGE2) Biomarker Activity (AID 2283082).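 For AC50: secreted prostaglandin E2 measured by ELISA in LPS-stimulated co-culture.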 The following applies: primary human HUVEC with PBMC; actives raise or lower the signal. The method in brief: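 ELISA read-out of PGE2 from human umbilical vein endothelial cells co-cultured with peripheral blood mononuclear cells under LPS, 24 h post-dose. Gain or loss of signal scored relative to DMSO baseline.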

Read-out in experiment [5]: Macrophage colony-stimulating factor (MCSF), CSF1 (gene 1435)
Briefly: BSK_LPS_MCSF: BioMAP Diversity Plus: LPS Assay for Macrophage colony-stimulating factor (MCSF) Biomarker Activity (AID 2283083). Particulars: primary human HUVEC with PBMC; actives raise or lower the signal. The method in brief: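 HUVEC + PBMC co-culture (human primary), 24 h post-dose; M-CSF by ELISA; gain/loss of signal fitted bidirectionally vs DMSO baseline.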

Read-out in experiment [6]: Tissue Factor, F3 (gene 2152)
Briefly: BSK_LPS_TissueFactor: BioMAP Diversity Plus: LPS Assay for Tissue Factor Biomarker Activity (AID 2283084). The following applies: primary human HUVEC with PBMC; actives raise or lower the signal. The procedure, abridged: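 HUVEC/PBMC co-culture, LPS-activated; CD142 ELISA read 24 h post-dose; bidirectional curve fit vs DMSO negative control.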

Read-out in experiment [7]: Tumor necrosis factor (Homo sapiens) (UniProt P01375)
Briefly: BSK_LPS_TNFa: BioMAP Diversity Plus: LPS Assay for Tumour Necrosis Factor alpha (TNFa) Biomarker Activity (AID 2283085).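 For AC50: TNFa protein level quantified by ELISA in the co-culture.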 The following applies: primary human HUVEC with PBMC; actives raise or lower the signal. The method in brief: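 HUVEC/PBMC co-culture, LPS-stimulated; 24 h post-dose; TNFa by ELISA; gain or loss of signal fitted bidirectionally vs DMSO baseline.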

Read-out in experiment [8]: Vascular cell adhesion molecule 1 (VCAM1), VCAM1 (gene 7412)
Briefly: BSK_LPS_VCAM1: BioMAP Diversity Plus: LPS Assay for Vascular cell adhesion molecule 1 (VCAM1) Biomarker Activity (AID 2283086). The following applies: primary human HUVEC with PBMC; actives raise or lower the signal. The procedure, abridged: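 ELISA read-out of VCAM-1 at 24 h post-dosing in an LPS-driven HUVEC/PBMC primary human co-culture; gain or loss of signal fitted bidirectionally against DMSO baseline. Cytotoxicity tracked in parallel cultures by SRB total-protein staining.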

Read-out in experiment [9]: CD38, CD38 (gene 952)
The experiment is described as follows: BSK_SAg_CD38: BioMAP Diversity Plus: SAg Assay for CD38 Biomarker Activity (AID 2283087). Particulars: primary human HUVEC with PBMC; actives raise or lower the signal. The method in brief: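 Measures CD38 on a human endothelial/PBMC co-culture driven by SEB and TSST-1, 24 h after compound exposure, using ELISA with fluorescence detection; DMSO defines baseline for bidirectional curve fitting.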

Read-out in experiment [10]: CD40, CD40 (gene 958)
The experiment is described as follows: BSK_SAg_CD40: BioMAP Diversity Plus: SAg Assay for CD40 Biomarker Activity (AID 2283088). Particulars: primary human HUVEC with PBMC; actives raise or lower the signal. The procedure, abridged: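 HUVEC/PBMC co-culture, 24 h post-dose; CD40 by ELISA, fluorescence intensity; bidirectional fit vs DMSO negative control.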

Read-out in experiment [11]: Monocyte Chemoattractant Protein-1 (MCP1), CCL2 (gene 6347)
Briefly: BSK_SAg_MCP1: BioMAP Diversity Plus: SAg Assay for Monocyte Chemoattractant Protein-1 (MCP1) Biomarker Activity (AID 2283090). The following applies: primary human HUVEC with PBMC; actives raise or lower the signal. The procedure, abridged: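 Values derive from bidirectional fitting of ELISA-measured MCP1 against DMSO controls. Readings were taken 24 h after dosing human vascular endothelial cells co-cultured with peripheral blood mononuclear cells under superantigen stimulation.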

Read-out in experiment [12]: E-selectin (Homo sapiens) (UniProt P16581)
The experiment is described as follows: BSK_SAg_Eselectin: BioMAP Diversity Plus: SAg Assay for Eselectin Biomarker Activity (AID 2283091). The following applies: primary human HUVEC with PBMC; actives raise or lower the signal. The procedure, abridged: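 E-selectin ELISA readout at 24 h post-dosing in human umbilical vein endothelial cell/PBMC co-culture; gain or loss of signal fitted relative to DMSO baseline.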

Read-out in experiment [13]: Monokine induced gamma interferon (MIG), CXCL9 (gene 4283)
Briefly: BSK_SAg_MIG: BioMAP Diversity Plus: SAg Assay for Monokine induced gamma interferon (MIG) Biomarker Activity (AID 2283092). The following applies: primary human HUVEC with PBMC; actives raise or lower the signal. The procedure, abridged: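 HUVEC plus human PBMC co-culture, chemicals dosed and MIG (CXCL9) quantified by ELISA at 24 h. Bidirectional curve fitting against DMSO as negative control and baseline, so both gain and loss of signal count as activity.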

The nature of experiment [14]: BSK_SAg_PBMCCytotoxicity: PBMC Cytotoxicity Assessment in the BioMAP Diversity Plus: SAg Assay (AID 2283093).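 For AC50: PBMC superantigen activated with SEB plus TSST-1 one hour after compound addition.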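 Note: fitted both ways against DMSO so a hit may be loss or gain of signal.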 The following applies: primary human HUVEC with PBMC. The method in brief:
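PBMC viability by Alamar Blue reduction, fluorescence read at 546/580 nm after 6 h dye exposure. Cells were dosed 1 h before SEB plus TSST-1 activation (20 ng/mL final each), then held 90 h; endothelial/PBMC human co-culture.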

Read-out in experiment [15]: Interleukin-8 (IL8), CXCL8 (gene 3576)
The experiment is described as follows: BSK_SAg_IL8: BioMAP Diversity Plus: SAg Assay for Interleukin-8 (IL8) Biomarker Activity (AID 2283094). The following applies: primary human HUVEC with PBMC; actives raise or lower the signal. The procedure, abridged:
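HUVEC/PBMC co-culture, 24 h post-dose; IL-8 by ELISA. Gain or loss of signal fitted bidirectionally vs DMSO baseline.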

Experiment [16] can be described thus: BSK_SAg_Proliferation: Cell Proliferation Assessment in the BioMAP Diversity Plus: SAg Assay (AID 2283095).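 Note: relative cell number as total protein by SRB absorbance in sub-confluent culture.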 Particulars: primary human HUVEC with PBMC. The procedure, abridged: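 HUVEC/PBMC co-culture, 96-well. TCA-fixed (10%), 0.1% SRB stain, A560 at 96 h. Protein content used as viability readout; bidirectional fitting vs DMSO control.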
The nature of experiment [17]: BSK_SAg_SRB: Viability Assessment in the BioMAP Diversity Plus: SAg Assay (AID 2283096).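 Note: cells read one day after compound addition; hits may be either gain or loss of signal compared with DMSO.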 Particulars: primary human HUVEC with PBMC. The method in brief:
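Compounds were added to a human vascular co-culture of umbilical vein endothelium and PBMC. After 24 h, parallel cultures were fixed with 10% TCA, stained with 0.1% sulforhodamine B and read at 560 nm. Gain or loss of signal was fitted relative to DMSO.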

Sequence of E-selectin (Homo sapiens) (P16581 whole entry, looked up): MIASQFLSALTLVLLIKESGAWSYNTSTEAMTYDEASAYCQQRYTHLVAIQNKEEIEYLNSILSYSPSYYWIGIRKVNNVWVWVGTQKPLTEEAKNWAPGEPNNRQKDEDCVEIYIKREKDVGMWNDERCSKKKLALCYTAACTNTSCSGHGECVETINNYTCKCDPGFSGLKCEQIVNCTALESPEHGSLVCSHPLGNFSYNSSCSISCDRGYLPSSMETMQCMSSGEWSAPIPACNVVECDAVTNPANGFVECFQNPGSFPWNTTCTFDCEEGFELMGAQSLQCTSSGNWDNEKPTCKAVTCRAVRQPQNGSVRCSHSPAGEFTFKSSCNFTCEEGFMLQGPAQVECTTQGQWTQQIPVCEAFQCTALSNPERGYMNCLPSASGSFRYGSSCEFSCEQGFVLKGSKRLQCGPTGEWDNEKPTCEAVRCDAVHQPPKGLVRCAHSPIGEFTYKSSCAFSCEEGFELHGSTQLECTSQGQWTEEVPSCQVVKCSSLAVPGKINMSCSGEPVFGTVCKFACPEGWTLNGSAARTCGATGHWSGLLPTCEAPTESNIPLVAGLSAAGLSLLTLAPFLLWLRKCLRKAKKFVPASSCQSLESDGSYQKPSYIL
Sequence of Tumor necrosis factor (Homo sapiens) (P01375 whole entry, looked up): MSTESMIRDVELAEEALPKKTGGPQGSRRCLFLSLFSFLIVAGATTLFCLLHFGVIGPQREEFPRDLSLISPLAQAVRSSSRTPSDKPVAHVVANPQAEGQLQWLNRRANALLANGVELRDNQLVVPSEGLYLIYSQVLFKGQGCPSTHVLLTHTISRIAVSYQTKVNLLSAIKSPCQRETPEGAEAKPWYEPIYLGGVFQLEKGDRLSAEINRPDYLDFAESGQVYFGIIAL

Turning to `CCOC(=O)C(C)Oc1ccc(Oc2cnc3cc(Cl)ccc3n2)cc1` (centres undefined), the result in [1], in [2], in experiment [3], in [5], in experiment [6] and in experiment [7] was inactive. Moreover, the outcome in experiment [8], in experiment [9], in [10], in experiment [11], in [12] and in [13] was inactive. In addition, the outcome in experiment [14], in experiment [15], in experiment [16] and in experiment [17] was inactive. Moreover, the AC50 in [4] is 13.1 µM (active).

In the case of `CC(C)CCCCCCc1ccc(O)cc1`, the concentration at half-maximal activity (AC50) was 13.8 µM (active) in [1]; 6.77 µM (active) in experiment [2]; 6.36 µM (active) in [4]; 9.04 µM (active) in [5]; 12.3 µM (active) in experiment [6]; 7.19 µM (active) in experiment [7]. For the same compound, the AC50 in experiment [8] is 10 µM (active); in experiment [9], 8.61 µM (active); in experiment [10], 8.59 µM (active); in experiment [11], 6.52 µM (active); in [12], 9.34 µM (active); in experiment [13] it was 9.25 µM (active). Further, the AC50 in experiment [14] is 6.38 µM (active); in [15] it was 6.55 µM (active); in experiment [16], 5.59 µM (active); in experiment [17], 13.1 µM (active).

Regarding `COC(=O)c1ccc(CNS(C)(=O)=O)cc1S(=O)(=O)NC(=O)Nc1nc(OC)cc(OC)n1`, the outcome in experiment [1], in experiment [2], in [3], in experiment [4], in [5] and in experiment [6] was inactive. The result in [7], in experiment [8], in [9], in experiment [10], in experiment [11] and in experiment [12] was inactive. Also, the outcome in [13], in [14], in [15], in experiment [16] and in experiment [17] was inactive.

With `CCN(CC)C(=O)c1cccc(C)c1`, the result in experiment [1], in [2], in experiment [3], in experiment [4], in [5] and in experiment [6] was inactive. Further, the outcome in experiment [7], in [8], in [9], in [10], in [11] and in experiment [12] was inactive. Further, the outcome in experiment [13], in [14], in experiment [15] and in [16] was inactive. In addition, in experiment [17], the half-maximal activity concentration (AC50) was 13.9 µM (active).

For `OB(O)O`, the result in [1], in [2], in [3], in experiment [4], in experiment [5] and in [6] was inactive. Moreover, the outcome in [7], in experiment [8], in [9], in [10], in experiment [11] and in experiment [12] was inactive. Moreover, the outcome in experiment [13], in experiment [14], in experiment [15], in [16] and in experiment [17] was inactive.
